Screens from PubChem BioAssay.
Sampled rows, rich in hits. Any-hit rate of the full collection: about 0.86%.
RECQ1 helicase: inhibitors of human RECQ1 DNA helicase; RECQ1 DNA unwinding, red fluorescence kinetic read; AID 2549; actives 0.54% (n = 240,000); Potency, µM (doses to about 57.3 µM), without a hit: at the highest dose activity, negative = inhibition, hits mostly inhibitors; P46063;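 note: plate controls were vehicle for no effect and no enzyme for full effect; nearly all actives have a fitted effect of over 30% in size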
Target sequence (P46063 whole entry, looked up): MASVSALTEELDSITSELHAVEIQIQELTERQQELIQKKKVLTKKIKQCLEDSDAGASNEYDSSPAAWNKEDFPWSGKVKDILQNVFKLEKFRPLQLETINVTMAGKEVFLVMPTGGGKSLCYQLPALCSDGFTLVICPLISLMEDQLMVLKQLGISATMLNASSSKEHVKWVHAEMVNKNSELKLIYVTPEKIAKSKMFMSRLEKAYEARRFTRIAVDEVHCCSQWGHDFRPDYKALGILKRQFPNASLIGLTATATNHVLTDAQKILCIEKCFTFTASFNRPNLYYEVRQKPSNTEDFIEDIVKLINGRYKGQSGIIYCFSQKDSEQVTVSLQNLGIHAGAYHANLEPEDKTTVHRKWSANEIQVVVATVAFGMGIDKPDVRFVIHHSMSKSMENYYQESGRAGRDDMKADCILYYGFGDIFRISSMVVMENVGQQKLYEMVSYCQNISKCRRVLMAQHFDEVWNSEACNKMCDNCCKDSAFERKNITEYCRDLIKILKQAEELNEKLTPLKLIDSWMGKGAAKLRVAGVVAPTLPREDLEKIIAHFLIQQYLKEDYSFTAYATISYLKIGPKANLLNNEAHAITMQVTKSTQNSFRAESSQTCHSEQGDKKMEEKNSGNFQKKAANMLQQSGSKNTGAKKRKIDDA
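50 nM RECQ1T1 preincubated 15 min with compound in Tris pH 8.0 buffer with MgCl2, DTT, Tween-20 and 2.5 ug/ml poly(dI-dC); started with 200 nM TAMRA/BHQ-2 forked duplex and 2 mM ATP. Unwinding read as fluorescence (525/598 nm), two reads 2 h apart.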
PGK inhibitor: T. brucei PGK inhibition; PGK/GAPDH coupled, Kinase-Glo luminescence, 60 min; actives 0.043% (n = 380,000); Potency, µM (series often up to 57.5 µM), without a hit: top-dose activity change, negative = inhibition, hits mostly inhibitors; AID 602233; P07378; note: % is set by controls: 0 for no effect and ±100 for the full control effect; nearly all actives have a fitted effect of over 60% in size
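Recombinant glycosomal PGK reaction used 1,3-bisphosphoglycerate generated in-well by GAPDH (100nM final) in 100mM TEA pH 7.6, 5mM MgCl2, 0.01% Tween-20. After 60 minutes at room temperature, ATP was read by Kinase-Glo Plus luminescence end-point.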
GLS inh: glutaminase GLS (human) inhibition. O94925. GLS enzymatic activity, qHTS titration. Potency, µM (doses to about 45.5 µM), for inactives: at the top dose activity change, negative = inhibition, usual class: inhibitors. actives 0.21% (n = 410,000). AID 624170; note: % is set by controls: 0 for no effect and ±100 for the full control effect
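Human kidney-isoform GLS in 45 mM KH2PO4 pH 8.2, 0.02% Tween-20, with compound, started with 1mM L-Glutamine (added stock). Glutamate oxidase/HRP/Amplex red coupled fluorescence read at start and after 30 min at RT.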
FEN1 inh-1: inhibitors of human flap endonuclease 1; Recombinant FEN1 flap cleavage, fluorescence, 15 min; Potency, µM (highest dose often 114 µM), without a hit: at the highest dose activity change, negative = inhibition, actives largely listed as inhibitors; actives 0.35% (n = 390,000); note: % is set by controls: 0 for no effect and ±100 for the full control effect; nearly all actives have a fitted effect of over 65% in size
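FEN1 at 10 nM preincubated with compounds 15 min at room temperature, then flap DNA substrate added at 50 nM final. Signal read at 0 and 15 min; concentration-response fitted with four-parameter Hill equation.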
APE1 inh: inhibitors of human APE1 endonuclease; Potency, µM (highest dose often 65.8 µM), without a hit: at the highest dose activity change, negative = inhibition, most hits filed as inhibitors; recombinant APE1, TAMRA/BHQ-2 abasic DNA cleavage fluorescence; actives 0.35% (n = 350,000); P27695;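 note: plate controls were vehicle for no effect and reference inhibitor for full effect; nearly all actives have a fitted effect of over 55% in size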
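Measures dequenching upon AP-site incision of a 5'-TAMRA/3'-BHQ-2 THF-containing duplex, 50 nM; human APE1 0.75 nM after 15 min room-temperature exposure to compound; kinetic three-point read at one-minute spacing.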
BLM helicase inh: Bloom syndrome helicase (human) inhibition | recombinant BLM DNA unwinding, fluorescence dequenching | Potency, µM (top dose mostly 56.1 µM), for inactives: at the top dose activity change, negative = inhibition, hits mostly inhibitors | actives 0.2% (n = 350,000) | AID 2528;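 note: plate controls were vehicle for no effect and no enzyme for full effect; nearly all actives have a fitted effect of over 35% in size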
FEN1 inh-2: confirmation of human FEN1 inhibitors; AID 720498; FEN1 flap cleavage, TAMRA/BHQ2 fluorogenic DNA substrate; shares compounds with FEN1 inh-1; actives 79% (n = 880); Potency, µM, usual class: inhibitors; note: nearly all actives have a fitted effect of over 60% in size
The depositor's hits bear a star; i = inactive; u = inconclusive; x = no result given; [ ] = dose if it differs, or a comment. Calls come from the whole dose curve; as a rule, active = well fitted curve in the direction sought with a large enough effect; inconclusive = small, poorly fitted or top-dose-only effect, or another doubt; inactive = no such curve, though single readings can be large; an effect the other way counts as inactive or inconclusive. Potency is the fitted concentration of half-maximal effect.

SMILES	RECQ1 helicase	PGK inhibitor	GLS inh	FEN1 inh-1	APE1 inh	BLM helicase inh	FEN1 inh-2
O=C(c1cnn2c1NC(=C1CC1)C=C2C(F)F)N(C1CCCCC1)C1CCCCC1	x	x	x	x	-6%	x	x
Cc1ccc(C(=O)N2CCN(CCc3ccncc3)CC2)cc1	x	-7%	7%	-2%	x	-1%	x
O=C(/C=C/c1ccco1)NC(=S)Nc1cccc(-c2nc3ccccc3o2)c1	-10%	2%	19%	-14%	22%	u	u
CS(=O)(=O)N1Cc2ccccc2CC1C(=O)OCC(=O)NCc1ccccc1 (stereo unspecified)	x	-8%	-4%	-8%	u	x	x
COC(=O)c1ccc(N2NC(=O)/C(=C/c3ccc(OC)c(OC)c3)C2=O)cc1	x	i	-9%	2%	1%	-2%	x
Cc1ccc(C)c(NC(=O)CSc2sc3c(O)cc(=O)[nH]c3c2C#N)c1	x	-5%	-4%	-22%	30%[12.4 µM]	-8%	x
CN(C)CCCNc1ncnc2sc(-c3ccccc3)cc12	10%	i	3%	u	-5%	39%	u
O=C(c1cc(-c2ccncc2)nc2ccccc12)N1CCN(c2ccccc2O)CC1	x	-3%	6%	-11%	-22%	-9%	x
COC(=O)C1=COC(OC2OC(CO)C(O)C(O)C2O)C2C1C=CC2(O)CO (stereo unspecified)	-15%	u	u	-1%	7.9µM*	-6%	u
COc1cc2oc(-c3ccccc3)cc(=O)c2cc1OC	-6%	x	x	x	-4%	7%	x
OCCCc1n[nH]c(=S)n1-c1ccccc1	-10%	-4%	-1%	0%	3%	-2%	x
O=C(O)c1ccc(-n2cccc2/C=N\NC(=O)c2cc3cc(Br)ccc3o2)cc1	u	u	14%	u	3.5µM*	-6%	u
CC(=O)Nc1sc2c(c1-c1nc3ccccc3s1)CCCNC2	x	x	x	x	x	x	34*
Cc1cccc2c(N=NC(=O)c3ccc(NS(=O)(=O)c4cccs4)cc3)c(O)[nH]c12	x	u	-4%	u	u	x	34*
O=C(CSc1nccn1Cc1ccc(F)cc1)Nc1ccc2c(c1)OCCO2	x	10%	5%	-15%	x	0%	x
CCCN(CCC)CCCNC(=O)c1cc2c(-c3ccc(Cl)cc3)nn(C)c2s1	x	-4%	1%	u	x	139%	u
O=c1c2c(-c3ccccc3)csc2nc2c3ccccc3c(NCCN3CCOCC3)nn12	48%	-1%	-29%	40µM*	u	279%	21*
CN(C(=O)CO)c1c(I)c(C(=O)NCC(O)CO)c(I)c(C(=O)NCC(O)CO)c1I (stereo unspecified)	x	x	-6%	x	x	x	x
O=C1c2cccc3cccc(c23)C(=O)N1OS(=O)(=O)c1ccc(Br)cc1	1%	i	0%	u	-6%	8%	11*
COc1ccc(Nc2c3ccccc3nc3ccccc23)cc1	x	-2%	2%	u	-35%	-7%	30*
Cc1cc(C)cc(OCC(O)CN2CCC(CN3C(=O)c4cccc5cccc(c45)C3=O)CC2)c1 (stereo unspecified)	0%	-9%	24%	u	0%	-3%	u
CC(=O)NC(Cc1c(F)c(F)c(F)c(F)c1F)C(=O)NCC(N)C(=O)c1ccccc1 (stereo unspecified)	x	x	x	-2%	x	x	x
Cc1cc2[nH]c3c(c[n+](C)c4ccccc34)c2cc1C	-10%	-3%	-14%	u	5%	u	3.8*
COc1cccc(C2=Nn3c(nnc3-c3ccccc3C)SC2)c1	i	x	x	x	12%	-9%	x
CCN1/C(=C/C=C/c2oc3ccc(-c4ccccc4)cc3[n+]2CC)Oc2ccc(-c3ccccc3)cc21	-18%	-12%	0%	32µM*	6%	22µM*	27*
SMILES	RECQ1 helicase	PGK inhibitor	GLS inh	FEN1 inh-1	APE1 inh	BLM helicase inh	FEN1 inh-2
COc1cc2cc3c(N)c(C(=O)Nc4sc(C)c(C)c4C#N)sc3nc2cc1OC	10µM*	x	-1%	50µM*	13µM*	32µM*	43*
O=C(CCc1ccc(O)cc1)c1c(O)cc(O)cc1O[C@H]1OC(CO)C(O)C(O)C1O (stereo partly specified)	-6%	x	x	x	-2%	5%	x
O=C([C@@H]1CC=C[C@@H]2CCN(C3CCCCC3)C(=O)[C@@H]21)N1CCOCC1	x	x	x	-14%	x	x	x
COc1cccc([C@@H]2Oc3ccc(OC)cc3C[C@H]2OC(=O)Nc2ccc(OC(F)F)cc2)c1	-8%	x	x	x	4%	-2%	x
CN1CCc2c(sc(/N=C/c3c[nH]c4ccccc34)c2C#N)C1	u	-1%	0%	u	-6%	4%	u
O=C(O)C(Cc1ccccc1)N1C(=O)/C(=C/C=C/c2ccco2)SC1=S (stereo unspecified)	2.8µM*	13µM*	-27%	11µM*	1.6µM*	22µM*	27*
CS(=O)(=O)N(CC(=O)Nc1ccc(Br)cc1)c1ccccc1Br	x	-1%	4%	-22%	x	-5%	x
O=C(COC(=O)c1ccc([N+](=O)[O-])s1)Nc1ccccc1	i	-4%	3%	-18%	u	-7%	21*
CN(C)c1ccc2nc3ccc(=O)cc-3sc2c1	x	u	-11%	x	x	x	43*
O=C(CSc1nc(-c2ccc(F)cc2)nc2c1Cc1ccccc1O2)Nc1cccc(C(=O)O)c1	u	u	-24%	u	3µM*	u	27*
Cc1ccccc1Cn1c(C(=O)OC(C)C)cc2c1ccn2C	-13%	2%	1%	-15%	10%	-6%	x
O=C(CSc1ccsc1[N+](=O)[O-])Nc1cc(F)ccc1F	-4%	u	u	u	1%	u	x
CC(C)Nc1nc(-c2ccccc2)nc(-n2ccnc2)n1	i	4%	4%	-10%	-1%	-1%	x
O=C(NN=C1c2ccccc2-c2ccccc21)c1ccccc1Br	3%	-11%	-7%	0%	0%	-2%	x
O=Cc1ccc(-c2nc3ccccc3s2)o1	8%	-14%	20%	-18%	2%	2%	x
C[N+]1(CC(=O)c2ccccc2)CCc2ccccc2C1 (stereo unspecified)	x	x	x	19%	x	x	x
COc1cc(/C=C/c2nc3ccccc3c(=O)[nH]2)cc(Cl)c1O	x	-10%	2%	u	12%	-28%	u
